# According to PubChem BioAssay:
# “And” between values parts separate entries of the source, which are not always exact repeats. Equal entries are not always repeated. The source made the active and inactive calls. Unless noted, the rule behind the calls is not given here.
# What was measured:
# [1] = glutamate transport activators, MN-1 cells, MN-1 cell line (AID 1612); settings: MN-1 motor neuron cells, stronger effect = higher value;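 note: tested at 1 µM final; 0% = mean of DMSO vehicle wells on each plate; positive means more glutamate uptake than control and negative means less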
# [2] = GFP-Q80 aggregate reduction, neuronal-like cells, cell-based, NGF-treated PC12, GFPQ80 (AID 1614); settings: PC12 NGF-treated GFP-polyQ80 inclusion reduction;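 note: lower means fewer inclusions and 0 means no inclusions at all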
# [3] = 75Q-TubH aggregate inhibition, S. cerevisiae, yeast (AID 1616); settings: S. cerevisiae 75Q-TubH polyglutamine aggregation suppression; stronger effect = higher value
# [4] = compounds altering circadian rhythm period length – cell-based, LOPAC library, luminescence reporter (AID 2774); settings: circadian reporter cells, at 7 µM, actives lie on both sides;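 note: values are relative to mean of DMSO wells on each plate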
# [5] = compounds altering Cy5-DNA-NS3h complex signal – biochemical, LOPAC1280, artefact control for HCV NS3 helicase inhibitor project (AID 687037); settings: Cy5-DNA-NS3h complex fluorescence interference counterscreen
# [6] = Wnt pathway potentiators raising nuclear beta-catenin – imaging, WNT3A-conditioned medium, mouse C2C12, NPC library, primary screen (AID 1117326; in the data active = nuclear beta-catenin stimulation mostly above about 4.2%, no sharp cut-off; inactive = mostly below about 10%); settings: stronger effect = higher value
# [7] = compounds altering viability of human ES cells (AID 493140); settings: human embryonic stem cell survival screen; stronger effect = higher value;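 note: cells exposed to compounds for four days before counting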
# [8] = P. berghei load reduction in hepatocytes – cell-based, HepG2, luciferase luminescence, HepG2 viability, primary screen (AID 624349; in the data active = parasite load remaining mostly below about 12%, no sharp cut-off; inactive = mostly above about 10%;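 note: 100% = mean of DMSO negative control wells on the same plate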); settings: P. berghei liver stage in HepG2, luciferase luminescence, concentration not given here; parasite load remaining: stronger effect = lower value; viability: measured here: HepG2 viability without parasites
# [9] = system: Hepatitis C virus NS3 helicase; test: blockers of NS3h binding to ssDNA – biochemical, fluorescence polarization, LOPAC1280 library, primary screen (AID 687035; in the data active = inhibition above about 37%); settings: Purified HCV NS3 helicase, Cy5-dT15 ssDNA binding fluorescence polarization; stronger effect = higher value; concentration not given here
SMILES,glutamate uptake change [1],inclusion score [2],aggregation suppression score [3],period change [4],fluorescence ratio (interference) [5],nuclear beta-catenin stimulation ([6]; at 10 µM),"nuclear beta-catenin stimulation ([6]; stimulation, at 2 µM)",survival [7],parasite load remaining [8],viability [8],inhibition [9]
NCCCC(=O)O,-3.42%,2,0.665,0.105 h (inactive),1 (inactive),2.4% (inactive),1.9%,,,,
NS(=O)(=O)c1cc2c(cc1Cl)NC(C(Cl)Cl)NS2(=O)=O (stereo not given),-0.6%,2,1.17,,,-0.1% (inactive),-0.1%,3.33 (inactive),,,
CC1CCc2cc(F)cc3c(=O)c(C(=O)O)cn1c23 (stereo not given),3.94%,2,0.905,,,3.1% (inactive),-1.1%,26.8 (inactive),,,
COc1cc(C(=O)NCc2ccc(OCCN(C)C)cc2)cc(OC)c1OC,0.14%,2,0.824,,,9.2% (inactive),5.8%,15.8 (inactive),,,
CNC[C@H](O)c1cccc(O)c1,3.44%,2,1.2,-0.48 h (inactive),1 (inactive),1.9% (inactive),1.7%,,64.7% (inactive) and 44.2% (inactive),77.3% and 99.6%,-1% (inactive)
Cc1cc(NC(=O)C2=C(O)c3ccccc3S(=O)(=O)N2C)no1,11.8%,2,-0.565,,,4% (inactive),1.7%,12.4 (inactive),,,
NC(N)=NCCN1CCCCCCC1,-19.4%,2,1.06,,,0.1% (inactive),-0.3%,13.9 (inactive),,,
NCCCC[C@H](N[C@@H](CCc1ccccc1)C(=O)O)C(=O)N1CCC[C@H]1C(=O)O,1.96%,2,0.836,,,0.4% (inactive),0.9%,16.8 (inactive),,,
CC(=O)Oc1ccc(C(c2ccc(OC(C)=O)cc2)c2ccccn2)cc1,13%,2,1.23,,,-0.9% (inactive),-2.7%,9.25 (inactive),,,
CC1(C)S[C@@H]2[C@H](NC(=O)[C@H](N)c3ccccc3)C(=O)N2[C@H]1C(=O)O,-16.2%,2,1.58,,,-0.1% (inactive),-0.4%,14.2 (inactive),,,
CCN(CC)C(=O)N1CCN(C)CC1,-11.4%,2,1.44,,,-0.1% (inactive),0.2%,18.8 (inactive),,,
Cc1cc(=O)n(-c2ccccc2)n1C,-12.9%,2,1.35,,,1.1% (inactive),0.3%,27 (inactive),,,
O=C(O)c1ccccc1Nc1cccc(C(F)(F)F)c1,-15.4%,2,-0.092,,,1.3% (inactive),2.3%,25.2 (inactive),,,
NC(=O)c1ncn([C@@H]2O[C@H](CO)[C@@H](O)[C@H]2O)c1O,20.3%,2,0.757,-0.05 h (inactive),1 (inactive),3% (inactive),2.4%,,,,-3% (inactive)
Cn1c(=O)c2c(ncn2C)n(C)c1=O,-3.95%,2,1.18,0.03 h (inactive),1 (inactive),0.2% (inactive),3.1%,,89.2% (inactive) and 70.9% (inactive),73.1% and 94.9%,-2% (inactive)
Cn1c(=O)c2c(ncn2CC(O)CO)n(C)c1=O (stereo not given),0%,1,1.31,,,-0.1% (inactive),0.8%,34 (inactive),,,
NC[C@H](O)c1ccc(O)c(O)c1,21.3%,2,1.39,0.04 h (inactive),0.9 (inactive),-1.8% (inactive),-1.5%,,,,-4% (inactive)
CCCCC1C(=O)N(c2ccccc2)N(c2ccccc2)C1=O,-15.3%,2,0.296,0.01 h (inactive),1 (inactive),-2% (inactive),-0.9%,,85.8% (inactive) and 69.9% (inactive) and 33.4% (inactive),73% and 101% and 70.5%,-4% (inactive)
CCCc1ncc(C[n+]2ccccc2C)c(N)n1,5.76%,1.5,0.986,,,-1.3% (inactive),-2%,8.58 (inactive),,,
NC(=O)NO,1.4%,2,1.3,-0.055 h (inactive),1 (inactive),-0.1% (inactive),4%,,113% (inactive) and 59.4% (inactive),74.6% and 101%,-3% (inactive)
CN1CCOC(c2ccccc2)c2ccccc2C1 (stereo not given),0.43%,1.5,1.44,,,-0.7% (inactive),-1.3%,21.3 (inactive),,,
CCN(CC)CCNC(=O)COc1ccc(OC)cc1,0.53%,2,1.23,,,0.5% (inactive),1.9%,49.8 (inactive),,,

SMILES,glutamate uptake change [1],inclusion score [2],aggregation suppression score [3],period change [4],fluorescence ratio (interference) [5],nuclear beta-catenin stimulation ([6]; at 10 µM),"nuclear beta-catenin stimulation ([6]; stimulation, at 2 µM)",survival [7],parasite load remaining [8],viability [8],inhibition [9]
NC(Cc1ccc(Cl)cc1)C(=O)O (stereo not given),-15.1%,2,1.23,-0.015 h (inactive),1 (inactive),1.4% (inactive),2.1%,,,,-3% (inactive)
Cc1cc(-c2ccccc2)nnc1NCCN1CCOCC1,4.73%,1,1.11,,,1.4% (inactive),0.5%,17.2 (inactive),,,
Cc1ccccc1OCC(O)CO (stereo not given),18.9%,2,1.74,,,0.8% (inactive),2.4%,11.9 (inactive),,,
Cc1ccc(C(=O)c2ccc(CC(=O)O)n2C)cc1,12.3%,2,0.801,,,5.9% (inactive),3.5%,3.83 (inactive),,,
NC(=O)NC1NC(=O)NC1=O (stereo not given),-8.53%,2,0.815,,,-0.1% (inactive),1.1%,26.8 (inactive),,,
NC(=O)c1ncn([C@@H]2O[C@H](CO)[C@@H](O)[C@H]2O)n1,14.1%,1.5,1.25,0.065 h (inactive),0.9 (inactive),1.7% (inactive),2.6%,,64.8% (inactive) and 245% (inactive) and 27% (inactive),80.3% and 108% and 67%,-6% (inactive)
COc1ccc2c(c1)c(CC(=O)OCC(=O)O)c(C)n2C(=O)c1ccc(Cl)cc1,-11%,2,0.866,,,1.8% (inactive),0.4%,19.2 (inactive),,,
Nc1c2c(nc3ccccc13)CCCC2O (stereo not given),6.03%,2,0.587,0.15 h (inactive),1 (inactive),-0.8% (inactive),-0.9%,,125% (inactive) and 39.9% (inactive),110% and 112%,-4% (inactive)
COc1cc(NS(=O)(=O)c2ccc(N)cc2)nc(OC)n1,-20.2%,2,1.32,,,0.5% (inactive),0.4%,3.33 (inactive),,,
CCn1cc(C(=O)O)c(=O)c2cnc(N3CCCC3)nc21,-9.95%,2,1.27,,,-0.4% (inactive),1.2%,4.5 (inactive),91.2% (inactive) and 141% (inactive),104% and 72%,
CCN(CCCCOC(=O)c1ccc(OC)c(OC)c1)C(C)Cc1ccc(OC)cc1 (stereo not given),1.65%,2,1.35,,,0.6% (inactive),0.5%,13.9 (inactive),,,
CC[C@]12CCCN3CCc4c(n(c5ccccc45)C(=O)C1)[C@@H]32,-6.74%,2,1.73,,,35.1% (inactive),6.2%,2 (inactive),191% (inactive) and 75.4% (inactive),102% and 73.8%,
CCCCOc1ccc(OCCCN2CCOCC2)cc1,6.69%,2,1.24,,,1.4% (inactive),0.4%,2 (inactive),92% (inactive) and 117% (inactive) and 30.7% (inactive),109% and 67.4% and 85.2%,
C[N+]12CCC(CC1)C(OC(=O)C(O)(c1ccccc1)c1ccccc1)C2 (stereo not given),-0.25%,2,1.21,,,1.4% (inactive),1.9%,4.17 (inactive),89.9% (inactive) and 72% (inactive) and 63.2% (inactive),98.6% and 73% and 99.2%,
O=C(COc1ccc(Cl)cc1)N1CCN(Cc2ccc3c(c2)OCO3)CC1,0.58%,2.5,1.39,,,1% (inactive),-0.3%,7.17 (inactive),33.6% (inactive) and 155% (inactive) and 109% (inactive),49.1% and 91.8% and 89.5%,
O=C(O)c1ccccc1OP(=O)(O)O,-7.63%,2,0.8,,,0.8% (inactive),2.9%,6.17 (inactive),79.1% (inactive) and 102% (inactive),101% and 71.6%,
Cc1c(NC(=O)c2cccnc2)c(=O)n(-c2ccccc2)n1C,-15.2%,2,1.3,,,-1.7% (inactive),1.7%,16.6 (inactive),43.9% (inactive) and 167% (inactive) and 109% (inactive),47% and 88.9% and 92.6%,
COc1ccc2cc3[n+](cc2c1OC)CCc1cc2c(cc1-3)OCO2,15.2%,2,0.27,,,0.6% (inactive),0%,0.5 (inactive),31.4% (inactive) and 124% (inactive) and 72.9% (inactive),103% and 67.6% and 82.6%,
COc1ccccc1OCC(O)CO (stereo not given),-12.9%,2,0.924,,,1.9% (inactive),0.9%,4.75 (inactive),,,
Cc1onc(-c2ccccc2Cl)c1C(=O)N[C@@H]1C(=O)N2[C@@H]1SC(C)(C)[C@@H]2C(=O)O,-4.39%,2,1.08,,,0.5% (inactive),0.3%,24.6 (inactive),,,
NCC1CCC(C(=O)O)CC1 (stereo not given),10.5%,2,1.21,,,0.7% (inactive),0.5%,17.8 (inactive),,,
